# GPR7 antagonist – GPR7 receptor antagonists, primary screen, cell-based, fluorescence, single concentration; inhibition, % at 4.4 µM; Neuropeptides B/W receptor type 1 (Homo sapiens), P48145; hit rate 1.1% among 290,000; GPR7-expressing cells, fluorescence antagonist assay; in the data active = inhibition above about 16%, passing the limit was not always enough;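 note: cells stimulated with the agonist NPW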
# p-CIP stab down – p/CIP-EGFP fusion destabilizers, primary screen, fluorescence, F442A cells | Q05BA5 | 16 h | decrease of EGFP signal, % at 10 µM | hit rate 0.01% among 290,000 | AID 1984, 2009;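 active = EGFP signal decrease of at least 30% at 10 µM or well 3 SD below plate mean, unless failing retest; inactive = the rest, including hits failing retest or dose response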
# VLA-4 inh – inhibition in human VLA-4 binding assay, primary screen, VLA-4 allosteric modulator project, MLPCN library, flow cytometry, VLA-4 expressing cells; Integrin alpha-4 (Homo sapiens), P13612; ligand binding flow cytometry; inhibition, % (about 7 µM as worked out from the volumes in the protocol); hit rate 0.2% among 330,000; in the data active = inhibition above about 50%
# Target sequence (P13612 whole entry, looked up): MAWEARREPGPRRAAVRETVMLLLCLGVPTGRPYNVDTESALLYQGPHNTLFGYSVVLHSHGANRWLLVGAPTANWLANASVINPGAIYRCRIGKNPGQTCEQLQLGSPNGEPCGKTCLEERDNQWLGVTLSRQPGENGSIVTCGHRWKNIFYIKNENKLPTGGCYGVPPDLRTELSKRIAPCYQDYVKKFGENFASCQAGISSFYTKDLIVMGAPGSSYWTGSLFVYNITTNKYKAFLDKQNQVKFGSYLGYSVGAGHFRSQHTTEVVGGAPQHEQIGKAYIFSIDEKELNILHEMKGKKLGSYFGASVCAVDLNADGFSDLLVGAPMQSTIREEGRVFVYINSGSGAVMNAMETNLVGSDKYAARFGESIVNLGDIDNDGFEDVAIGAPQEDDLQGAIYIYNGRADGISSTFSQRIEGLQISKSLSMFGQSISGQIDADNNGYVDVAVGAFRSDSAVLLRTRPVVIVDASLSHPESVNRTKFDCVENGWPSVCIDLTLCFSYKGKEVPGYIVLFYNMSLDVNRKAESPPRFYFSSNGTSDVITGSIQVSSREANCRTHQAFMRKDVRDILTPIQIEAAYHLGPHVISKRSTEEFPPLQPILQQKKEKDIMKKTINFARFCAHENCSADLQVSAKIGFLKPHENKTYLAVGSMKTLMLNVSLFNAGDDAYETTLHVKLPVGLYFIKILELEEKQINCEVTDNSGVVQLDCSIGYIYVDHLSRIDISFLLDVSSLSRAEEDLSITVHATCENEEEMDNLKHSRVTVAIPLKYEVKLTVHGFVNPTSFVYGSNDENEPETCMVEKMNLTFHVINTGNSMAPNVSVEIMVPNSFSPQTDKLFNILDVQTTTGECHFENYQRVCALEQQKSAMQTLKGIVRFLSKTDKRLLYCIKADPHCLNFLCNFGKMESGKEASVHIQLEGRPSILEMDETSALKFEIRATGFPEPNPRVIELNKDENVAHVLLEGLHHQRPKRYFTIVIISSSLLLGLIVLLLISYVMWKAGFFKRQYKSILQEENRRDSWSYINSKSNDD
# GASC-1 inh – inhibitors of GASC-1 histone demethylase, primary screen, biochemical, fluorescence, DELFIA europium; Lysine-specific demethylase 4C (Homo sapiens), Q9H3R0; GST-JMJD2C(1-420) H3K9me3 demethylation; inhibition, % at 2.35 µM; hit rate 0.069% among 330,000;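 active = more than half of a compound's replicate wells show inhibition beyond 50%, single wells judged on their own value; inconclusive = some, but no more than half, of replicates pass 50% inhibition; inactive = no replicate passes 50% inhibition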;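 note: signal counts dimethyl H3K9 product captured on neutravidin plate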
# GPR7 antag cf – GPR7 receptor antagonists, confirmation, cell-based, fluorescence, single concentration. AID 1952, 2009. shares compounds with GPR7 antagonist. hit rate 52% among 2,400. GPR7-expressing cells, calcium fluorescence antagonist mode. inhibition, % at 4.4 µM; in the data active = inhibition above about 24%;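 note: stimulated with the GPR7 agonist NPW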
# MCHR1 antagonist – MCHR1 antagonists in cells, counter-screen for GPR7 antagonist project, cell-based, fluorescence, human; shares compounds with GPR7 antagonist; MCHR1-expressing cells, fluorescence antagonist assay; inhibition, % at 4.4 µM; hit rate 62% among 2,400; in the data active = inhibition above about 22%
# Hits are given with their value; n = inactive; u = inconclusive; x = not tested or not shown; + = active, no number. The list is not random: actives were taken first. Their share in the collection is about 1.2%.
SMILES,GPR7 antagonist,p-CIP stab down,VLA-4 inh,GASC-1 inh,others
N/C(=N/[N+](=O)[O-])N1CCN(C(=O)Oc2ccc([N+](=O)[O-])cc2)CC1,n,n,n,n,
COCc1cc(OC(=O)N(C)C)nc2c1c(C)nn2C,n,n,n,63,
Cc1ccc(-c2cc(-c3ccccc3)cc(-c3ccccc3)[n+]2-c2ccc(C(=O)O)cc2)cc1,x,x,n,n,
Cc1ccc(OCCOc2cccc(C=C3C(=O)NC(=O)NC3=O)c2)c(C)c1,n,n,n,n,
CC(=O)C1(c2ccccc2)CCNCC1,14,n,n,n,
CC(C(=O)O)N(C(=O)c1ccccc1)c1ccc(F)c(Cl)c1 (centres undefined),n,n,n,n,
CCOC(=O)N1CCC(NC(=O)CCc2nc(C3=CCN(C)CC3)no2)CC1,n,n,n,53,
C[C@]12CCC(=O)C[C@H]1CC[C@@H]1[C@@H]2CC[C@]2(C)[C@@H](O)CC[C@@H]12,x,x,n,n,
Cc1cccc(N2C(=O)NC(=O)/C(=C\C=C\c3ccco3)C2=O)c1,n,n,n,n,
O=C(O)C1(c2ccc(Cl)cc2)CCC1,n,n,n,n,
COc1ccc(-[n+]2c(-c3ccccc3)cc(-c3ccc(C)cc3)cc2-c2ccccc2)cc1,72,n,n,n,GPR7 antag cf=70;MCHR1 antagonist=65
CC1CCC(C(C)C)C(OC(=O)Cn2c(COc3ccccc3)[n+](C)c3ccccc32)C1 (centres undefined),58,n,n,n,
O=P(NC(c1ccccc1)c1ccccc1)(Oc1ccccc1)Oc1ccccc1,26,n,n,n,GPR7 antag cf=32;MCHR1 antagonist=47
C[C@H](NC(=O)N1C[C@H]2C[C@@H](C1)c1cccc(=O)n1C2)C(=O)Nc1cccc(F)c1,n,n,n,n,
Cc1nc2cc(C(F)(F)F)ccc2n1C1CCN(Cc2nnnn2Cc2cccs2)CC1,32,n,n,n,GPR7 antag cf=47;MCHR1 antagonist=38
Cc1ccc2nc3c(cc2c1)CC1(C(=O)N(C)C(=O)N(C)C1=O)C1COCCN31 (centres undefined),n,n,n,n,
CN1C(=O)C(Cc2ccsc2)C(=O)N(C)C1=O,n,n,n,74,
CCOC(=O)c1ccc(NC(=O)c2c(O)[nH]c(=O)[nH]c2=O)cc1,48,n,n,n,
CC(=O)Nc1ccccc1C(=O)OCc1cccc(F)c1,n,n,56,n,
O=P(Nc1ccccc1)(Oc1ccccc1)Oc1ccccc1,n,n,n,n,
CCCNC(=O)N1[C@H]2CC[C@@H]1C(C(=O)OC)=C(c1ccccc1)C2,x,x,n,n,
CC(=O)Nc1nnc(CCN(CCc2nnc(NC(C)=O)s2)[N+](=O)[O-])s1,32,n,n,n,GPR7 antag cf=n;MCHR1 antagonist=n
Cc1cccc(N2C(=O)NC(=O)/C(=C/c3ccc([N+](=O)[O-])o3)C2=O)c1,n,n,n,55,
CNc1cc(Cl)c2nonc2c1[N+](=O)[O-],51,n,x,n,
CC(=O)N1CCN(c2ccc([N+](=O)[O-])cc2C=C2C(=O)NC(=O)NC2=O)CC1,n,n,n,u,
SMILES,GPR7 antagonist,p-CIP stab down,VLA-4 inh,GASC-1 inh,others
Clc1ccccc1CNC1CN2CCC1CC2 (centres undefined),n,n,n,n,
COc1cc(Br)cc(CN2CCN(C)CC2)c1O,n,n,n,59,
CCOC(=O)c1c(N)n(Cc2ccc(OC)cc2)c2nc3ccccc3nc12,n,n,x,n,
CCCOP(=O)(OCCC)C(NC(=O)c1ccccc1)=C(Cl)Cl,n,n,n,n,
O=C(NC(=O)c1c(F)cccc1F)Nc1cc(Cl)c(F)c(Cl)c1F,+,n,n,n,
NC1CCc2cc(O)c(O)cc2C1 (centres undefined),x,x,n,x,
Cc1ccc2nc3c(cc2c1)CC1(C(=O)N(C)C(=O)N(C)C1=O)C1CCCCN31 (centres undefined),n,n,n,56,
CCN1CCN(c2ccc([N+](=O)[O-])cc2C=C2C(=O)NC(=O)NC2=O)CC1,n,n,n,57,
COCCOC(=O)c1c(N)n(Cc2ccc(OC)cc2)c2nc3ccccc3nc12,30,n,n,n,GPR7 antag cf=n;MCHR1 antagonist=n
CN(C)c1ccc(/C=C/[N+](=O)[O-])cc1,19,n,n,n,
CC1(C)CSC(=NCc2ccccc2)N1,87,n,n,n,GPR7 antag cf=96;MCHR1 antagonist=102
CN1/C(=C\C=C\C2=[N+](C)c3ccc4ccccc4c3C2(C)C)C(C)(C)c2ccccc21,87,n,x,n,GPR7 antag cf=102;MCHR1 antagonist=104
COc1ccc(Br)cc1CN1CCN(CCO)CC1,n,n,n,n,
CC(C)(C)NC(=O)CN1CCCN(C(=O)COc2ccc(Cl)c3ccccc23)CC1,x,x,n,n,
COC(=O)CC1(CC(=O)OC)C(=O)N(c2ccccc2)C(=O)N(c2ccccc2)C1=O,n,n,n,n,
C[C@]12CCC(=O)C=C1CC[C@@H]1C2[C@H](O)C[C@]2(C)C(=O)CCC12 (some centres undefined),n,n,n,n,
Cc1cc([N+](=O)[O-])c(Cl)cc1NC(=O)C(C)C,n,n,n,n,
CN1/C(=C\C=Nc2ccccc2)C(C)(C)c2ccccc21,n,n,n,n,
CN1C(=O)C(Cc2cccs2)C(=O)N(C)C1=O,n,n,n,n,
Cc1nc2c(=O)n(C)c(=O)nc-2n(C)n1,n,n,n,92,
COc1ccc(-c2cc(-c3ccccc3)[n+](C)c(-c3ccccc3)c2)cc1,33,n,n,n,GPR7 antag cf=42;MCHR1 antagonist=38
C[C@]12CCC3[C@@H](CCC4=CC(=O)CC[C@@]43C=O)C1CCC2=O (some centres undefined),28,n,n,n,GPR7 antag cf=n;MCHR1 antagonist=n
C#C[C@]1(O)CC[C@H]2[C@@H]3CCC4=Cc5nc6nc7ccccc7n6cc5C[C@]4(C)[C@H]3CC[C@@]21C,x,x,n,x,
O=C1C(Cc2cnc[nH]2)NC(=S)N1c1ccccc1 (centres undefined),n,n,n,n,
O=C1NC(=O)C(Sc2ccccc2[N+](=O)[O-])C(=O)N1,n,n,n,69,
SMILES,GPR7 antagonist,p-CIP stab down,VLA-4 inh,GASC-1 inh,others
Cc1ccccc1NC(=O)NCCN1CC1,n,n,n,n,
c1ccc2c(c1)Sc1ccccc1N2CC1CN2CCC1CC2 (centres undefined),30,n,n,n,GPR7 antag cf=47;MCHR1 antagonist=41
CCC(COC(=O)NC)NC(=O)Oc1cccc(C)c1 (centres undefined),n,n,n,n,
COc1ccc(NC(=O)c2cn(CCC#N)nc2-c2cccc(Br)c2)cc1,n,n,n,n,
CNCC(O)c1cccc(OC(=O)c2ccccc2C)c1 (centres undefined),24,n,n,n,
C=CCNC(=S)Nc1ccc(OC(=O)Nc2ccc(Cl)c(Cl)c2)cc1,39,n,x,x,
